This note sets out measurements from PMC7862700, “An all-to-all approach to the identification of sequence-specific readers for epigenetic DNA modifications on cytosine”.

Holding throughout (test): DAPPL (digital affinity profiling via proximity ligation, sequencing); 10 mM Tris-HCl pH 7.5, 50 mM NaCl, 1 mM DTT, 4% glycerol, room temperature, 30 min; GST-TFs on glutathione beads, 16-mer random dsDNA library, 0.1% formaldehyde crosslink after washing; high values mean tight binding
The target of experiment [1] is T1, FLI1 (Homo sapiens, UniProt Q01543 1-452).
T1 sequence: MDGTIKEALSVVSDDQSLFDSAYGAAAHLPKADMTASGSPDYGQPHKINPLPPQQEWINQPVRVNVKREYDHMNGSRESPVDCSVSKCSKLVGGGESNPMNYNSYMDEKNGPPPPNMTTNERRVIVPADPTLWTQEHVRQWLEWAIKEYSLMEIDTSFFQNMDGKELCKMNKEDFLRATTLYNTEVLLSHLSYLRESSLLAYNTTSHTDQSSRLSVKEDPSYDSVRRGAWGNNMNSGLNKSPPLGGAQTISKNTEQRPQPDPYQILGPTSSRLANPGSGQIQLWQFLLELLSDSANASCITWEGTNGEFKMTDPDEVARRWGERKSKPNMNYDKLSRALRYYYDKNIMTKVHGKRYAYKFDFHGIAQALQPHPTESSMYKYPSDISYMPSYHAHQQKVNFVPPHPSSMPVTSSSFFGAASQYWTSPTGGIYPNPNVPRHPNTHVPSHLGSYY
To be noted: protein: recombinant; tags: N-terminal GST; dsDNA, one strand shown. The procedure, abridged: (§1)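 Pools of DNA-barcoded human transcription factors, expressed in yeast as GST fusions on glutathione beads and combined with a tag-only sample, were incubated with 200 nmole of a 16-mer random double-stranded DNA library. Incubation took 30 min at room temperature in Tris/NaCl/DTT/glycerol buffer and was followed by washing, 0.1% formaldehyde crosslinking, proximity ligation (BsaI/T4 ligase, 1 h, 37 °C), PCR amplification and sequencing on an Illumina NextSeq500. Binding signal is the ratio of a hexamer's read frequency for a factor to its frequency for the tag-only sample.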

For experiment [2], the target named is T2, ELK1 (Homo sapiens, UniProt P19419 1-428).
T2 sequence: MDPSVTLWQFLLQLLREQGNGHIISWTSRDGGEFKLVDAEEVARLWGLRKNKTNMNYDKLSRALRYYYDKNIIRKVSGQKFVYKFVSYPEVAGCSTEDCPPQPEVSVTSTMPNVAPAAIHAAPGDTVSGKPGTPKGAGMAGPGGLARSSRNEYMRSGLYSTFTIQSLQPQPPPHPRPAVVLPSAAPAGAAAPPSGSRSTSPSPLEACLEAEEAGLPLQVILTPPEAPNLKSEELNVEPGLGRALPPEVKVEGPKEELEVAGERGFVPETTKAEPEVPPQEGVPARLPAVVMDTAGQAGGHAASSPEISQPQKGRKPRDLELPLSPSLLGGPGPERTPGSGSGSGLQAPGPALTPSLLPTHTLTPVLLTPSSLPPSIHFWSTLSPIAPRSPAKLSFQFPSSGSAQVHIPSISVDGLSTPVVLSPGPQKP
To be noted: protein: recombinant; tags: N-terminal GST; dsDNA, one strand shown. The procedure, abridged: as §1

Experiment [3] concerns the target T3, GABPA (Homo sapiens, UniProt Q06546 1-454).
T3 sequence: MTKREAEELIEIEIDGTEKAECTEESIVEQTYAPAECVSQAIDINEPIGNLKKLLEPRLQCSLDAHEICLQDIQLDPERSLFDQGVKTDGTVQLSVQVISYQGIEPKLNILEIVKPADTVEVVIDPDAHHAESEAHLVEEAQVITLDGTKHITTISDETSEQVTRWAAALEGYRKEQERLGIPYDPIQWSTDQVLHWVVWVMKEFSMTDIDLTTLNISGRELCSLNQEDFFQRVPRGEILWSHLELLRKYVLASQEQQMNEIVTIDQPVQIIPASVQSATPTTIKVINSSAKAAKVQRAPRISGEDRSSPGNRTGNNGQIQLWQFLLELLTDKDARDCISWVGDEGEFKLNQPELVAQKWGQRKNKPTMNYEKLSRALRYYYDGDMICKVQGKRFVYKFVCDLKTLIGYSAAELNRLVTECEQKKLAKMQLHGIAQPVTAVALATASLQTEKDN
The conditions noted are these: protein: recombinant; tags: N-terminal GST; dsDNA, one strand shown. The method in brief: as §1

Experiment [4] deals with ELF1 (Homo sapiens, UniProt P32519 1-619). To be noted: protein: recombinant; tags: N-terminal GST; dsDNA, one strand shown. The method in brief: as §1
Chain of ELF1 (P32519 whole entry): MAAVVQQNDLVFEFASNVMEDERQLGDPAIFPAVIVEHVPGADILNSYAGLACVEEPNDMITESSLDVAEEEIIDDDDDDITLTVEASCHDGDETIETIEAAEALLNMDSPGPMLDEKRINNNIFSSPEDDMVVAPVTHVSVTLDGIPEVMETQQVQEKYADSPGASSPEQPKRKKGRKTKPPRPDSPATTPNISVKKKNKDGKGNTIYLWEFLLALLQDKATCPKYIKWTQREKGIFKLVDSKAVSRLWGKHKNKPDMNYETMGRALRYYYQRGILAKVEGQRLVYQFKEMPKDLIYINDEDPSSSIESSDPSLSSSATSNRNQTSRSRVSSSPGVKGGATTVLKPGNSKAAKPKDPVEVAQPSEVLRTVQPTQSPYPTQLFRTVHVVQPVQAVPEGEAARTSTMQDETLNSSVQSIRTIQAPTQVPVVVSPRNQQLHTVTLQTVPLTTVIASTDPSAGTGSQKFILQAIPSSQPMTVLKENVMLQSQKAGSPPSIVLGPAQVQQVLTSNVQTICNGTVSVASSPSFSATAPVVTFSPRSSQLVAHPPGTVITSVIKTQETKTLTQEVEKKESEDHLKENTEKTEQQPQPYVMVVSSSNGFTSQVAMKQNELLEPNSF
Experiment [5] addresses T4, EHF (Homo sapiens, UniProt Q9NZC4 1-300).
T4 sequence: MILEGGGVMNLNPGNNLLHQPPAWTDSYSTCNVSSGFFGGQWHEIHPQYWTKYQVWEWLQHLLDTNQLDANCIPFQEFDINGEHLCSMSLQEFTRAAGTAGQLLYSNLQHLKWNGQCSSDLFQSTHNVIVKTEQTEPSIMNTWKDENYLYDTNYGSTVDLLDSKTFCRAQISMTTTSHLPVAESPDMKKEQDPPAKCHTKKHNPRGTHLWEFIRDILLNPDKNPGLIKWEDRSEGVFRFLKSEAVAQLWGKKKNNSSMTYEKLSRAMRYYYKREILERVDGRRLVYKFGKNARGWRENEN
To be noted: protein: recombinant; tags: N-terminal GST; dsDNA, one strand shown. The method in brief:
as §1

The target of experiment [6] is SPI1 (Homo sapiens, UniProt P17947 1-270). To be noted: protein: recombinant; tags: N-terminal GST; dsDNA, one strand shown. The procedure, abridged:
as §1

For experiment [7], the target named is SPIB (Homo sapiens, UniProt Q01892 1-262). To be noted: protein: recombinant; tags: N-terminal GST; dsDNA, one strand shown. The method in brief: as §1
Chain of SPIB (Q01892 whole entry): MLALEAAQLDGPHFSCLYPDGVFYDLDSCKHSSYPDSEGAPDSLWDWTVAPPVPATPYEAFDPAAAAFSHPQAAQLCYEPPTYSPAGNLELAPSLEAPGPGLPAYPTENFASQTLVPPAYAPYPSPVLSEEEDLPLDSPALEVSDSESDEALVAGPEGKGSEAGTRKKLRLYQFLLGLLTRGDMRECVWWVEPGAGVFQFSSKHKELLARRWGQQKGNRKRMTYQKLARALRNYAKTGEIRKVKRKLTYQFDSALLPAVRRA
The target in experiment [8] is T5, ELK3 (Homo sapiens, UniProt P41970 1-407).
T5 sequence: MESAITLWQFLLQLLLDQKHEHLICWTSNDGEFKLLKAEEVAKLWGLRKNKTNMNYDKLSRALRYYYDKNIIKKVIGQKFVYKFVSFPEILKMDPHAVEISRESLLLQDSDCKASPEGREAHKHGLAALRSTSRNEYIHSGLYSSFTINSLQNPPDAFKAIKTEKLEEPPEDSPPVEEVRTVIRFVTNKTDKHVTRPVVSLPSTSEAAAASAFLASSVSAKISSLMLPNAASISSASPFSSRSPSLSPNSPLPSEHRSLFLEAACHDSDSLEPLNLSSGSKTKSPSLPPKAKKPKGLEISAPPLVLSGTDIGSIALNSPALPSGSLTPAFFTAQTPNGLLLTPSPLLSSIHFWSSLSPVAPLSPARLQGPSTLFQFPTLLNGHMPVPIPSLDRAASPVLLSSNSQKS
To be noted: protein: recombinant; tags: N-terminal GST; dsDNA, one strand shown. The procedure, abridged: as §1

Experiment [9] addresses T6, FEV (Homo sapiens, UniProt Q99581 1-238).
T6 sequence: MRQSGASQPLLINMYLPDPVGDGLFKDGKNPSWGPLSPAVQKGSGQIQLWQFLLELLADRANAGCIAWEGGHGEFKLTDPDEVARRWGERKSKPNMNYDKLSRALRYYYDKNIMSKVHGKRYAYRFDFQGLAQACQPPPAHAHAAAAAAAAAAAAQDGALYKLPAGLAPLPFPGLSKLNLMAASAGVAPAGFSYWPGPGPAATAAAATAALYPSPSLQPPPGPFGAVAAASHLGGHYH
To be noted: protein: recombinant; tags: N-terminal GST; dsDNA, one strand shown. The method in brief: as §1

The target of experiment [10] is ETV5 (Homo sapiens, UniProt P41161 1-510). To be noted: protein: recombinant; tags: N-terminal GST; dsDNA, one strand shown. The procedure, abridged:
as §1

For experiment [11], the target named is HSF1 (Homo sapiens, UniProt Q00613 1-529). The conditions noted are these: protein: recombinant; tags: N-terminal GST; chain copies: 3; dsDNA, one strand shown. The procedure, abridged:
as §1

The target in experiment [12] is T7, SPIC (Homo sapiens, UniProt Q8N5J4 1-248).
T7 sequence: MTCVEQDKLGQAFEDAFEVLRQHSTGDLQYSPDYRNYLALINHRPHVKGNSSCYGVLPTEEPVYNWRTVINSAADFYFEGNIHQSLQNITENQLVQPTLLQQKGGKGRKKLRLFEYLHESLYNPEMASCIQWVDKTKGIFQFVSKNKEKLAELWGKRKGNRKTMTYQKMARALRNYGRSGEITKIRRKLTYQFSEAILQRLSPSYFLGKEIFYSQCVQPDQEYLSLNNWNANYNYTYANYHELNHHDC
To be noted: protein: recombinant; tags: N-terminal GST; dsDNA, one strand shown. The method in brief: as §1

Experiment [13] has as its target ELF4 (Homo sapiens, UniProt Q99607 1-663). To be noted: protein: recombinant; tags: N-terminal GST; dsDNA, one strand shown. The procedure, abridged: as §1
The target in experiment [14] is T8, ELK4 (Homo sapiens, UniProt P28324-2 1-405).
T8 sequence: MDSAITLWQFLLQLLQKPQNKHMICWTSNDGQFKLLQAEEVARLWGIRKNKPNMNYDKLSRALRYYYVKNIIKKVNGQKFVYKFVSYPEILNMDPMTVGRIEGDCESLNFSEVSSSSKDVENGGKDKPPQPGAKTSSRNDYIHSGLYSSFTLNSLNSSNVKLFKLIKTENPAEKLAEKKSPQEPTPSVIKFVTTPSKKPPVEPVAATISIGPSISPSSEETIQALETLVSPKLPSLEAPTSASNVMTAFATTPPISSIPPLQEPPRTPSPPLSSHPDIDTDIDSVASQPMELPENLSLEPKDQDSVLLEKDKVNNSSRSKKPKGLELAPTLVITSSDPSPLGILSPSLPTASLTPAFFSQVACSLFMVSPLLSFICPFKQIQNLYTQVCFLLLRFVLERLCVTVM
To be noted: protein: recombinant; tags: N-terminal GST; dsDNA, one strand shown. The method in brief: as §1

In experiment [15] the target is T9, ETV2 (Homo sapiens, UniProt O00321 1-342).
T9 sequence: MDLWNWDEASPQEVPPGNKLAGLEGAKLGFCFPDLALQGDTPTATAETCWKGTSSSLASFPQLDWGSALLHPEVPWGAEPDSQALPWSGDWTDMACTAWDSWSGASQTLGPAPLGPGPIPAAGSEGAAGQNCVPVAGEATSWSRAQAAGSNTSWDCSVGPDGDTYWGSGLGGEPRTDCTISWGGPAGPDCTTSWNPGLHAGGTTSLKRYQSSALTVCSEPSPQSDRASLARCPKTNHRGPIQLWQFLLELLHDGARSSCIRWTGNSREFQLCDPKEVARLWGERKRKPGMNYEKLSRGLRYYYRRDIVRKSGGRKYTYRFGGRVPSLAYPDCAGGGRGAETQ
To be noted: protein: recombinant; tags: N-terminal GST; dsDNA, one strand shown. The procedure, abridged: as §1

The target of experiment [16] is T10, ELF3 (Homo sapiens, UniProt P78545 1-371).
T10 sequence: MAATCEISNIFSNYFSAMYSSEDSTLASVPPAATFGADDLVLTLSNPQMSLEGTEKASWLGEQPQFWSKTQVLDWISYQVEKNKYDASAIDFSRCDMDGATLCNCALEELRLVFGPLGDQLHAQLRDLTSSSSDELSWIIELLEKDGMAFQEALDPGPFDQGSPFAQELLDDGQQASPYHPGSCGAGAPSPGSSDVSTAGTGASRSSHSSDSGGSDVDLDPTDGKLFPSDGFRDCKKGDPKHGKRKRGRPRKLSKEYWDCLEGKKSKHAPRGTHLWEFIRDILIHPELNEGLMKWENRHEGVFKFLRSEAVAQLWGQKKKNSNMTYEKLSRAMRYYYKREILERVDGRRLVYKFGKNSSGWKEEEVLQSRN
The conditions noted are these: protein: recombinant; tags: N-terminal GST; dsDNA, one strand shown. The method in brief:
as §1

Experiment [17] addresses CRX (Homo sapiens, UniProt O43186 1-299). The conditions noted are these: protein: recombinant; tags: N-terminal GST; dsDNA, one strand shown. The method in brief:
as §1

For experiment [18], the target named is ETV1 (Homo sapiens, UniProt P50549 1-477). The conditions noted are these: protein: recombinant; tags: N-terminal GST; dsDNA, one strand shown. The procedure, abridged:
as §1

Chain of ELF4 (Q99607 whole entry): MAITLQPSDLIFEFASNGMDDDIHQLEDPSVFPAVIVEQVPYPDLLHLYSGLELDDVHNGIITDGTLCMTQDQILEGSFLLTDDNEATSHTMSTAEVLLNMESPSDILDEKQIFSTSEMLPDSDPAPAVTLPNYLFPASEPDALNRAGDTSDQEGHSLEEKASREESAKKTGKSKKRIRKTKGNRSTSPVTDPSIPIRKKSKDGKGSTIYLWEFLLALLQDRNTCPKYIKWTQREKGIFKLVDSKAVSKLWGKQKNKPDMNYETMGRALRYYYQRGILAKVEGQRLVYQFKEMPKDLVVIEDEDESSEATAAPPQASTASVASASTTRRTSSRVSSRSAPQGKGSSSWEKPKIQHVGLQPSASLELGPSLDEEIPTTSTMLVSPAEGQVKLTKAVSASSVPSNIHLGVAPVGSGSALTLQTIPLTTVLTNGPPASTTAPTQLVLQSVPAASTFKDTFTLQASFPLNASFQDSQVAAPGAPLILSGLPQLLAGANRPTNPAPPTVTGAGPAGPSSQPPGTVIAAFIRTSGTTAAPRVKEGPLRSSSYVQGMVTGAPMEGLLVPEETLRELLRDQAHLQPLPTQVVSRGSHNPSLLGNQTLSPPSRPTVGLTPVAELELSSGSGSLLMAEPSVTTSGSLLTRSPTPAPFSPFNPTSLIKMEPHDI
Chain of ETV1 (P50549 whole entry): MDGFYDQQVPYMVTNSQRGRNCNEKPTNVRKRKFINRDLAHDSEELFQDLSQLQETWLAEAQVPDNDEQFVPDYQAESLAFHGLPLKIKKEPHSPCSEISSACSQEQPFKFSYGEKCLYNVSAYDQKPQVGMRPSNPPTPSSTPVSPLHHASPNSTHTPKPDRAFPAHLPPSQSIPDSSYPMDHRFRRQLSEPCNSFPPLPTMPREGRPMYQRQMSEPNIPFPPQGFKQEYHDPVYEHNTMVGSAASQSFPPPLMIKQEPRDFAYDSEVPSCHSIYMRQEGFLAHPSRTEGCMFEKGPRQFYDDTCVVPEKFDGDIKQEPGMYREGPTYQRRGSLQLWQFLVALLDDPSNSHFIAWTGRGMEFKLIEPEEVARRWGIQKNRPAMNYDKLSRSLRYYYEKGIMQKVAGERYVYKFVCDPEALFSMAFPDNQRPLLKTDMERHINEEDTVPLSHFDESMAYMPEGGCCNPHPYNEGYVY
Chain of ETV5 (P41161 whole entry): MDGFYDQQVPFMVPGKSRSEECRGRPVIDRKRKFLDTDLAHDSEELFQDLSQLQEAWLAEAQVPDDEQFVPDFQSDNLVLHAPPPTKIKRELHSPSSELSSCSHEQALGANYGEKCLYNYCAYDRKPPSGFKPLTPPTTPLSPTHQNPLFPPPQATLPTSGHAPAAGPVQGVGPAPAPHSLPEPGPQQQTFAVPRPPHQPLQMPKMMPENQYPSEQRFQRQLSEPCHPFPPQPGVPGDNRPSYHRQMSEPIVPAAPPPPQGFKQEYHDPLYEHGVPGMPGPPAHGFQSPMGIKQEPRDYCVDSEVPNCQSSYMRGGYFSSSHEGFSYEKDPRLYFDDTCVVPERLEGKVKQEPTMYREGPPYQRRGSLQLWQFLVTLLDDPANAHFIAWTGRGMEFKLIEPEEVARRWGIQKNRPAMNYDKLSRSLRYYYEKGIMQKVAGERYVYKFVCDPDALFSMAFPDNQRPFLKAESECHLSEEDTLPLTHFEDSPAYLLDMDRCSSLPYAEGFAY
Chain of HSF1 (Q00613 whole entry): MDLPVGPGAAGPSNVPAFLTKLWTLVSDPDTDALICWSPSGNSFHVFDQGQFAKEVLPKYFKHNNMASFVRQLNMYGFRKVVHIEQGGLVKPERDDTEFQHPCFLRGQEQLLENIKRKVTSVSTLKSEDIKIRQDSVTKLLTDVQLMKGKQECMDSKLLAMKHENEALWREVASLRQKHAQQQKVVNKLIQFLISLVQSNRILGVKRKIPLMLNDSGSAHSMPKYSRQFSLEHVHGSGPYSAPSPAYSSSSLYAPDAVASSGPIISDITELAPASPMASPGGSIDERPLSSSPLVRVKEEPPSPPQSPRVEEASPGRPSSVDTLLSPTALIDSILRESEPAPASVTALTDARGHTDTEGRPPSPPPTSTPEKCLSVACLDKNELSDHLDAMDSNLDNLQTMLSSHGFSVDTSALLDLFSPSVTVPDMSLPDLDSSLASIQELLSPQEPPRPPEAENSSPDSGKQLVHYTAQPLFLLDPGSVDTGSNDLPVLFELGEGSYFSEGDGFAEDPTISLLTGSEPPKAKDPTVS
Chain of CRX (O43186 whole entry): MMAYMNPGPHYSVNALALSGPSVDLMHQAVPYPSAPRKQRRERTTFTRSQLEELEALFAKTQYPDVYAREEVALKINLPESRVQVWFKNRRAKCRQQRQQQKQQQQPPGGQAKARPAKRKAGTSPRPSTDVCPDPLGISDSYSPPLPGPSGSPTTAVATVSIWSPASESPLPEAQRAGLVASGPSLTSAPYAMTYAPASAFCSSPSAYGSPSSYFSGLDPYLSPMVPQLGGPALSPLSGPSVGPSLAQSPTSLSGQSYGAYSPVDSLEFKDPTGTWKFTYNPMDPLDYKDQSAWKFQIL

Regarding AAAAGT, the binding signal was 1.02 fold enrichment (6-mer frequency, TF over GST control) in [1]; 1.1 fold enrichment (6-mer frequency, TF over GST control) in [2]; 1.08 fold enrichment (6-mer frequency, TF over GST control) in [3]; 1.01 fold enrichment (6-mer frequency, TF over GST control) in experiment [4]; 1.1 fold enrichment (6-mer frequency, TF over GST control) in experiment [5]; 1.06 fold enrichment (6-mer frequency, TF over GST control) in experiment [6]. In addition, the binding signal in experiment [7] is 1.12 fold enrichment (6-mer frequency, TF over GST control); in experiment [8], 1.06 fold enrichment (6-mer frequency, TF over GST control); in experiment [9], 1.04 fold enrichment (6-mer frequency, TF over GST control); in experiment [10], 1.06 fold enrichment (6-mer frequency, TF over GST control); in experiment [11] it was 1.06 fold enrichment (6-mer frequency, TF over GST control); in experiment [12], 1.1 fold enrichment (6-mer frequency, TF over GST control). The binding signal in [13] is 1.1 fold enrichment (6-mer frequency, TF over GST control); in [14], 1.24 fold enrichment (6-mer frequency, TF over GST control); in experiment [15] it was 1.03 fold enrichment (6-mer frequency, TF over GST control); in experiment [16] it was 1.12 fold enrichment (6-mer frequency, TF over GST control); in experiment [17] it was 1.09 fold enrichment (6-mer frequency, TF over GST control); in experiment [18] it was 1.13 fold enrichment (6-mer frequency, TF over GST control).
